The values that follow come from PubChem BioAssay AID2322 (Broad Institute, 2010).

About 120 (0.44%) of roughly 27,000 compounds were called active. Only a selection was taken, and actives are over-represented in it overall. A number with no mark means an inactive call. Cut-off read from the data, not from the text of the source: active = inhibition above about 20%; inconclusive = no clear call, values can overlap the other calls; inactive = below that.

Sequence of Serine/threonine-protein kinase 33 (Homo sapiens) (Q9BYT3 whole entry, looked up): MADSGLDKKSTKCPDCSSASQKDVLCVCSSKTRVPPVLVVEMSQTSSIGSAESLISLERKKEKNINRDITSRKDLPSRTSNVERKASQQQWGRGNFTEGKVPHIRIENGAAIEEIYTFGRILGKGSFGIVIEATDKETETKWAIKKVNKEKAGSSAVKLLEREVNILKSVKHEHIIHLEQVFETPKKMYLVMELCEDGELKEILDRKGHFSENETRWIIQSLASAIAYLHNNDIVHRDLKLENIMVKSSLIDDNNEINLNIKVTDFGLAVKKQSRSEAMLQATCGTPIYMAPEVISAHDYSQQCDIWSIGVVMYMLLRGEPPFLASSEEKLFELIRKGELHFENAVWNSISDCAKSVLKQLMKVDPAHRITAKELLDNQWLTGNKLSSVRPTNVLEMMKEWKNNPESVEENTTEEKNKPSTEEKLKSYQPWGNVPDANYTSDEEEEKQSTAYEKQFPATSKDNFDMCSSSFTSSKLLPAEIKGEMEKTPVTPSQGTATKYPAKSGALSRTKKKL

The experiment concerns the target Serine/threonine-protein kinase 33 (Homo sapiens) (UniProt Q9BYT3). The experiment in a line: STK33 kinase inhibitors, primary screen, biochemical, luminescence, ADP-Glo, MBP substrate (AID 2322). The conditions noted are these: at 12.5 µM, active compounds read high.
As for `COc1cc(/C=C/C(=O)NCCc2ccc(O)cc2)ccc1O`, the inhibition was -4.2%. `O=[N+]([O-])c1ccc(NCCNCc2cccnc2)cc1`: the inhibition is 0.298%.

Regarding `C[C@H]1CN([C@@H](C)CO)C(=O)CCCn2cc(nn2)CO[C@@H]1CN(C)S(=O)(=O)c1ccc(-c2ccccc2)cc1`, the inhibition is -9.48%.

Regarding `CC(C)[C@H](CO)Nc1nc(Nc2cc(N)cc(Cl)c2)c2ncn(C(C)C)c2n1`, the inhibition was 89.6% (active).

With `CCOc1c(S(=O)(=O)NCc2cccnc2)ccc(Cl)c1Cl`, the inhibition was 3.15%. To `CCOC(=O)c1c(NC(=O)Cn2nc([N+](=O)[O-])c(Br)c2C)sc2c1CCCC2` belongs 2.08%; to `O=S(=O)(c1ccc(F)cc1)c1nc(-c2ccccc2Cl)oc1NCc1ccco1`, 4.44%.

Turning to `COc1ccc(C(C)=O)cc1CSc1nnc(-c2ccc(Br)cc2)n1-c1ccccc1`, the inhibition was -0.65%.

Consider `CS(=O)(=O)CCC(C(=O)N1CCOCC1)N1C(=O)c2ccc(Br)cc2C1=O` (configuration not stated), for which the inhibition was -0.215%. With `CS(=O)(=O)N(CC(=O)NC1CC1)c1ccc(Cl)c(C(F)(F)F)c1`, the inhibition is -1.46%. To `O=C(CN1C(=O)COc2ccc(Cl)cc21)Nc1ccc(N2CCOCC2)cc1` belongs 6.98%; to `CC(=O)c1cccc(N(CC(=O)Nc2ccccc2C(F)(F)F)S(C)(=O)=O)c1`, 0.774%; to `Cc1ccccc1OCC(=O)Nc1cc(-c2nc3ccccc3s2)c(Cl)cc1Cl`, -0.293%. To `COc1ccc(S(=O)(=O)Nc2ccc3c(c2)C(=O)N([C@H](C)CO)C[C@H](C)[C@@H](CN(C)Cc2ccc(-c4ccccc4)cc2)O3)cc1` belongs 2.44%; to `COc1cc(OC)c(C2=NOC(C(=O)Nc3cccnc3)C2)cc1Cl` (configuration not stated), -2.64%. To `Cc1cc(OCc2nc3ccccc3s2)ccc1NC(=O)c1cccc(F)c1` belongs 0.681%. For the molecule `C[C@@H]1CN([C@H](C)CO)C(=O)Cc2cc(NC(=O)Nc3ccc4c(c3)OCO4)ccc2O[C@@H]1CN(C)C(=O)Nc1ccccc1`, the inhibition is 0.707%. To `C[C@H](CO)N1C[C@H](C)[C@@H](CN(C)S(=O)(=O)c2ccc(F)cc2)OCc2cnnn2CCCC1=O` belongs 3.05%. To `COc1ccc(N2C(=O)CC(SCC(=O)Nc3ccccc3F)C2=O)cc1` (configuration not stated) belongs 0.679%; to `C[C@@H]1CN([C@H](C)CO)C(=O)CCCn2nncc2CO[C@@H]1CN(C)S(=O)(=O)c1cccc(C#N)c1`, -5.23%; to `COc1ccc(OC)c(NC(=O)Cn2cc(C(=O)C3CC3)c3ccccc32)c1`, -2.72%.

In the case of `O=C(CSc1nnc2c(n1)[nH]c1ccccc12)Nc1cccc(C(F)(F)F)c1`, the inhibition is 0.0503%. On to `Nc1cc(N)nc(SCC(=O)c2ccc(Br)cc2)n1`, for which the inhibition is 1.93%. Turning to `O=C(CSc1nnc(-c2ccccn2)n1-c1ccccc1)Nc1ccc2cn[nH]c2c1`, the inhibition is 0.339%. To `O=C(CSc1nnc(-c2cccs2)n1-c1ccccc1Cl)Nc1cccc(C(=O)O)c1` belongs -0.392%. To `CC(C)S(=O)(=O)NCC1CCN(Cc2cccc(OCCO)c2)CC1` belongs -4.57%. With `S=c1cc(-c2ccccc2)oc(-c2ccccc2)c1` the figure was 9.05%. For the molecule `CCC(O)c1ccc2c(=O)c(-c3ccccc3F)coc2c1` (configuration not stated), the inhibition is 1.14%. With `CN(CC(=O)Nc1ccc(Cl)c(Cl)c1)S(=O)(=O)c1ccc2ccccc2c1`, the inhibition is 0.105%. For `Cc1cc(C)cc(NC(=O)CSc2nnc(-c3ccncc3)n2-c2ccccc2)c1`, the inhibition was -3.15%.

`Cc1nn(CC(=O)NCc2ccccn2)c(C)c1[N+](=O)[O-]`: the inhibition is -1.47%. Turning to `C[C@H](CO)N1C[C@H](C)[C@H](CN(C)S(=O)(=O)c2ccc(Cl)cc2)Oc2ccc(NC(=O)C3CCCCC3)cc2C1=O`, the inhibition is 5.34%. Take `O=C(CCn1nc(-c2ccc(Cl)cc2)c2ccccc2c1=O)Nc1cccc(C(F)(F)F)c1`: the inhibition is 0.989%. To `Cc1nc2ccccc2n1CC(O)COc1ccc(C2C=CCC2)cc1` (configuration not stated) belongs -1.35%; to `COc1ccc(-c2cc(C(F)(F)F)n3nc(C(=O)NCCCN4CCOCC4)cc3n2)cc1OC`, -3.3%.

In the case of `CC(C)N1C(=O)[C@@]2(Cc3ccccc31)c1ccccc1C(=O)N(C1CCCCC1)[C@H]2c1ccc(CO)cc1`, the inhibition was 4.98%.

On to `CN1C(=O)C(O)(CC(=O)c2ccco2)c2cc([N+](=O)[O-])ccc21` (configuration not stated), for which the inhibition was 1.09%. To `C[C@H](CO)N1C[C@H](C)[C@H](CN(C)S(=O)(=O)c2ccccc2)Oc2ccc(NC(=O)Cn3cnnn3)cc2C1=O` belongs 1.24%. With `O=C(NCc1ccco1)c1ccc2c(c1)C(=O)N(Cc1cccnc1)C2=O` the figure was -0.956%; with `CCn1c(SCC(=O)Nc2cc(Cl)ccc2OC)nnc1-c1ccc(Br)cc1`, 1.48%. With `Cc1noc(C)c1S(=O)(=O)Nc1ccc2c(c1)CC(=O)N([C@@H](C)CO)C[C@H](C)[C@@H](CN(C)S(=O)(=O)c1cn(C)cn1)O2` the figure was 1.65%.

Take `CCOC(=O)CCSc1nnc2c3ccccc3n(C)c2n1`: the inhibition is 0.466%. With `CCCn1c2ccccc2c2nnc(SCC(=O)Nc3cccc4ccccc34)nc21` the figure was 0.6%; with `C[C@H](CO)N1C[C@H](C)[C@@H](CN(C)C(=O)C2CCCCC2)OCc2cnnn2CCCC1=O`, 0.882%. With `COc1ccc(NC(=O)CN2CCN(S(=O)(=O)c3ccc4ccccc4c3)CC2)cc1` the figure was -0.51%. For `Cc1cc(C)c2oc(-c3cccc(NC(=O)COc4ccc(Br)cc4)c3C)nc2c1`, the inhibition is 5.61%. With `Cc1ccc(-n2c(SCC(=O)Nc3cccc(C)c3C)nc3ccccc3c2=O)cc1` the figure was -0.698%; with `Cc1nnc(SCC(=O)Nc2cc(C(F)(F)F)ccc2Cl)s1`, 3.42%; with `CCOc1ccc(NC(=O)CSc2nccc(C)n2)cc1`, -0.939%. With `COc1ccc([Si](C)(C)[C@@H]2[C@@H](CCO)O[C@]3(C(=O)N(Cc4cccc(N5CCCCC5=O)c4)c4ccccc43)[C@H]2C)cc1` the figure was 2.11%; with `O=C1O[C@@H](c2ccccc2)[C@@H](c2ccccc2)N2[C@@H](c3ccccc3OCCO)[C@]3(C(=O)Nc4ccc(C#CC5(O)CCCCCC5)cc43)[C@@H](C(=O)N3CCN(c4ncccn4)CC3)[C@H]12`, 10.1%; with `CCn1c(SCC(=O)c2ccc(OC)cc2)nnc1-c1ccc(Cl)cc1Cl`, -3.02%.

With `C[C@H](CO)N1C[C@H](C)[C@H](CN(C)S(C)(=O)=O)Oc2ncc(C#CCN(C)C)cc2C1=O`, the inhibition is 3.31%. In the case of `Cc1ccc(S(=O)(=O)N(C)C[C@@H]2Oc3ccc(NC(=O)Nc4ccc(F)cc4)cc3C(=O)N([C@H](C)CO)C[C@@H]2C)cc1`, the inhibition was -2.65%. For `Cc1ccc(-c2nnc(Nc3ccc(C(=O)N(C)C)cc3)c3ccccc23)cc1S(N)(=O)=O`, the inhibition is 1.54%.

On to `C=CCn1c2ccccc2c2nnc(SCC(=O)N3c4ccccc4Sc4ccccc43)nc21`, for which the inhibition is -0.993%.

With `CCc1c(O)nc(SCC(=O)Nc2ccc(OC)cc2)n(-c2ccccc2C)c1=O`, the inhibition was -1.3%. To `Nc1ccc2c3c(cccc13)C(=O)NC2=O` belongs 28.5% (active); to `COc1ccccc1CC(=O)Nc1ccc(-c2nnc(-c3ccc(C)cc3)o2)cc1`, 6.73%. As for `CS(=O)(=O)N(CC(=O)Nc1ccc(F)cc1F)c1cc(Cl)c(Cl)cc1Cl`, the inhibition is -1.13%. With `Cc1ccc(NC(=O)CSc2nc3ccccc3s2)cc1[N+](=O)[O-]` the figure was 1.36%.

For the molecule `O=C(O)CCNS(=O)(=O)c1ccc2c(c1)OCCO2`, the inhibition is 1.73%. To `COc1ccc(Cl)cc1N(CC(=O)Nc1ccc(Br)c(Cl)c1)S(C)(=O)=O` belongs 1.17%; to `O=[N+]([O-])c1ccccc1-c1ccc(CN2CCN3CCCC3C2C2CCCCC2)o1` (configuration not stated), -1.45%; to `COC(=O)c1ccccc1NC(=O)CSc1n[nH]c(-c2ccncc2)n1`, 2.87%. With `c1ccc(-n2c(SCc3nc4ccccc4s3)nnc2-c2ccncc2)cc1` the figure was 1.5%; with `O=C(CN1CCCC1)Nc1sc2c(c1C(=O)Nc1ccccc1)CCCC2`, -1.02%.

`CNC[C@H]1OCc2cnnn2CCCC(=O)N([C@H](C)CO)C[C@@H]1C`: the inhibition is 2.08%. For the molecule `O=C1c2ccccc2C(=O)N1CCCc1nc2ccccc2c(=O)n1-c1nc2ccccc2s1`, the inhibition is -0.682%. Regarding `Cc1cc(C)cc(OCC(=O)Nc2cccc(-c3nnc(-c4ccccc4)o3)c2)c1`, the inhibition is 4.59%. With `O=C(COc1ccc2oc3c(c2c1)CCCC3)Nc1cccnc1` the figure was -2.38%; with `CCOC(=O)c1sc(NC(=O)c2cc(C)on2)c(C(=O)OCC)c1C`, -1.02%; with `Cc1ccc(-c2ccc(CCC(=O)O)n2-c2ccc(C(N)=O)cc2)cc1`, -3.89%. To `COc1ccc(C(=O)N(Cc2nc(-c3ccccc3)no2)C(C)C)cc1[N+](=O)[O-]` belongs -9.54%; to `COc1ccc(CCNC(=S)Nc2c(C)n(C)n(-c3ccccc3)c2=O)cc1OC`, 0.317%; to `COc1ccc(/C=C/C(=O)O[C@@H]2[C@@H](OC(=O)/C=C/c3ccc(OC)cc3)[C@H](C)O[C@@H](O[C@H]3[C@@H]4C=CO[C@@H](O[C@@H]5O[C@H](CO)[C@@H](O)[C@H](O)[C@H]5O)[C@@H]4[C@@]4(CO)O[C@@H]34)[C@@H]2OC(C)=O)cc1`, -0.911%. As for `COC(=O)c1ccc(NC(=O)CSc2nc(-c3ccccc3)cc(=O)[nH]2)cc1`, the inhibition was 4.41%.
